# Assay results published in PubChem BioAssay AID651814 (National Center for Advancing Translational Sciences (NCATS), 2012).
# Hit rate of the full screen: of about 2,100 compounds, about 590 (28%) were called active. Inconclusive results (about 42%) are left out. The call rests on the fitted dose curve; in most records, active means well fitted inhibition curve with a large enough effect; inconclusive means small, poorly fitted or top-dose-only effect; inactive means flat fitted curve, though single readings scatter. Some of the results follow.
# Biological target: DNA dC->dU-editing enzyme APOBEC-3F (Homo sapiens) (UniProt Q8IUX4)
# Sequence (Q8IUX4 whole entry, looked up): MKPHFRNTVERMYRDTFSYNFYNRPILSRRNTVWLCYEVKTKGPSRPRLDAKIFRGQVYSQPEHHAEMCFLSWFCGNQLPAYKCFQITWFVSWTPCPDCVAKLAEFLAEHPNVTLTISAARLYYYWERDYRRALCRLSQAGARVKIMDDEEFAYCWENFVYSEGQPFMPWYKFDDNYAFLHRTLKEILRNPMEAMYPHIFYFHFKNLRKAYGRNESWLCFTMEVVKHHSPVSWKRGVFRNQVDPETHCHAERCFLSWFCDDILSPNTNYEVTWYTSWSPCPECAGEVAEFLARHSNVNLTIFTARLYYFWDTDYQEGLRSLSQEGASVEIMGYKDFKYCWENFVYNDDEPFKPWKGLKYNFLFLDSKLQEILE
# Test: qHTS for inhibitors of Vif-A3F interactions: Cherry picks; further: nearly all actives have a fitted effect of over 70% in size;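 on max response: % of control where 0% means no effect; active compounds raise eYFP fluorescence by blocking Vif-driven A3F loss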
# Conditions: HeLa A3F-eYFP + Vif (tagged APOBEC3F with the HIV-1 protein that degrades it), eYFP fluorescence, 24 h
# Method in brief: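 Read-out: yellow fluorescence (ex 488 nm, em 500-530 nm) by laser-scanning cytometer after 24 h compound exposure, several concentrations, at 37 deg C. Cells: HeLa line stably co-expressing Vif and C-terminally eYFP-tagged A3F; MG132 served as positive control.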
# Potency means the concentration at half of the fitted maximal effect.
SMILES,max response,Potency
CC[n+]1c(/C=C/Nc2ccccc2)oc2ccccc21,–,7.31 µM (active)
Cc1ccc2[nH]cc(/C=C/c3cc[n+](C)cc3)c2c1,–,1.4 µM (active)
C(=Cc1c[nH]c2ccccc12)c1ccc2ccccc2n1,–,23.1 µM (active)
Cc1ccc(-c2nc3ncccc3o2)cc1NC(=O)c1ccc([N+](=O)[O-])o1,-17.2% (inactive),–
Cc1cc(NC(=O)CSc2nc3c(C)cccc3cc2C#N)no1,–,7.31 µM (active)
COC(=O)c1c(-c2cccnc2)csc1NC(=O)c1ccc2c(c1)OCO2,-11.9% (inactive),–
CC(C)C1C(=O)N(Cc2cn(CCC3OCCCO3)nn2)CCS(=O)(=O)N1Cc1ccc(-c2cccc(CO)c2)cc1 (stereo not drawn),-10.5% (inactive),–
COc1cc(/C=C2\COC/C(=C\c3ccc(O)c(OC)c3)C2=O)ccc1O,–,14 µM (active)
Cc1cccc(CSc2cccc3cccnc23)c1,2.73% (inactive),–
COc1ccc2nc3ccccc3nc2c1NC(=O)c1ccc(Cl)cc1Cl,–,3.53 µM (active)
CNCC(O)Cn1c2c(c3ccccc31)CCCC2 (stereo not drawn),1.63% (inactive),–
CCN(Cc1ccccc1)c1ccc(/C=C/c2nccc3ccccc23)cc1,–,20.6 µM (active)
NNC(=O)c1cc2sccc2s1,-9.98% (inactive),–
CCOC(=O)c1cc(-c2ccccc2)sc1NC(=S)Nc1cc(C)ccn1,–,8.2 µM (active)
CC(C)CC[n+]1ccccc1/C=C/c1ccc(N(C)C)cc1,–,20.6 µM (active)
CN(C)c1ccc(/C=C/c2ccnc3ccccc23)c(N)c1,–,7.31 µM (active)
CN(C)c1ccc(/C=C(/C#N)C(=O)NCc2ccccc2)o1,–,14.6 µM (active)
CCOc1cc(C)nc(NCc2ccccc2)n1,-21.9% (inactive),–
O=C(OC12CC3CC(CC(C3)C1)C2)c1ccc(NCc2cc(O)ccc2O)cc1,-13.8% (inactive),–
N#Cc1c(C(F)(F)F)cc(-c2cccs2)nc1SCC(=O)Nc1cccc(Cl)c1,-7.91% (inactive),–
Cc1ccc(N=Cc2c(O)n(-c3nccs3)c(=O)c3ccccc23)c(C)c1,-4.13% (inactive),–
CCCCOc1ccc(-c2cc(C(F)(F)F)c(C#N)c(SCC(=O)O)n2)cc1,–,18.4 µM (active)
CC(=O)Nc1ccc(S(=O)(=O)Nc2nc3ccccc3nc2Nc2ccc(N)cc2)cc1,-0.838% (inactive),–
COc1cc(/C=C(\C#N)c2nc3ccccc3s2)ccc1OCC(=O)Nc1ccccc1,–,14 µM (active)

SMILES,max response,Potency
Cc1cc(C)nc(Nc2n[nH]c(COc3cccc4ccccc34)n2)n1,-15.5% (inactive),–
Cc1cc(C)nc(-n2nc(C)cc2NC(=O)c2ccc(F)cc2F)n1,-0.0521% (inactive),–
CS(=O)(=O)Nc1ccc(C2=NN(S(C)(=O)=O)C(c3ccc4c(c3)OCO4)C2)cc1 (stereo not drawn),–,17.7 µM (active)
CN(C)c1ccc(/C=C/c2ccnc3cc(Cl)ccc23)cc1,–,2.91 µM (active)
CN(C)CCCNc1cc(N2CCN(C3CCCCC3)CC2)c2noc3c2c1C(=O)c1ccccc1-3,–,9.2 µM (active)
CCOC(=O)c1ccc(NC(=O)CSc2nc(-c3ccc(F)cc3)cc(C(F)(F)F)c2C#N)cc1,–,18.4 µM (active)
COc1ccccc1CCC(=O)Nc1ccc2c(c1)c(=O)n(C)n2Cc1ccc(F)cc1,-22.3% (inactive),–
Cc1ccc(/C=N/NC(=O)CCCOc2ccc(Cl)cc2Cl)cc1,-27.3% (inactive),–
Cc1nnc(SCC(=O)NCc2ccccc2F)c2nn(-c3ccc(Cl)cc3)c(C)c12,–,16.4 µM (active)
Cc1ccc2c(c1C)NC(=O)CC(c1ccccc1O)=N2,0.01% (inactive),–
CCOC(=O)c1csc(NC(=O)c2cc(-c3ccccn3)nc3ccccc23)n1,-1.96% (inactive),–
Cc1cc(/C=C/c2ccnc3ccccc23)ccc1N(C)C,–,8.2 µM (active)
Cc1c(Cl)cccc1-c1ccc(/C=C(\C#N)c2nc3ccccc3[nH]2)o1,–,20.6 µM (active)
O=C1/C(=C/c2ccc([N+](=O)[O-])cc2)Oc2cc(O)ccc21,-5.76% (inactive),–
Cc1ccc(-c2cn3nc(-c4ccccc4)c(-c4ccccc4)nc3n2)cc1,–,18.4 µM (active)
Cc1ccc(NC2=C(Cl)C(=O)N(C3CCCCC3)C2=O)cc1,-3.54% (inactive),–
COc1cc(/C=C2/SC(=S)N(CCC(=O)Nc3ccccc3)C2=O)cc(OC)c1OC,–,18.4 µM (active)
O=c1[nH]c2ccccc2n2c(C(F)(F)F)nnc12,-23.2% (inactive),–
COc1ccc2nc3ccccc3nc2c1NC(=O)c1ccc(Cl)cc1,–,16.4 µM (active)
N#CC(C(=S)Nc1ccccc1)c1nc2ccccc2[nH]1 (stereo not drawn),-16.9% (inactive),–
C=CCN1C(=O)c2cccc3c(N4CCCCC4)ccc(c23)C1=O,–,16.4 µM (active)
CCNc1ccc(Br)cc(C(=O)/C=C/c2ccc3c(c2)OCO3)c1=O,–,18.4 µM (active)
Cc1ccc(-c2cc(NC=O)c3ncc(-c4cnn(C)c4)n3c2)cc1,–,7.9 µM (active)
CCCCN(CCC(=O)O)c1ccc(/C=C/c2ccnc3ccccc23)cc1,–,18.4 µM (active)

SMILES,max response,Potency
COc1cc(/C=C(\C#N)c2nc3ccccc3[nH]2)ccc1O,6% (inactive),–
COC(=O)c1sc(-c2cccs2)cc1NC(=O)/C=C/C(=O)O,-22.3% (inactive),–
Cn1cccc1/C=C1\SC(=Nc2cccc(O)c2)NC1=O,–,15.8 µM (active)
CCN(CC)C(=O)c1sc2nc(-c3cccs3)cc(-c3ccc(Cl)cc3)c2c1N,–,15.8 µM (active)
CC1Cc2cc(S(=O)(=O)CCC(=O)NCc3ccc(Cl)cc3)ccc2N1C(=O)C1CC1 (stereo not drawn),-29.5% (inactive),–
CCOc1cc(/C=C2\N=C(SC(C)C(N)=O)N(c3ccc(OC(F)F)cc3)C2=O)ccc1O (stereo not drawn),–,15.8 µM (active)
O=C1CC(c2ccccc2)Cc2[nH]c(=O)c(-c3nc(-c4cccc(Cl)c4)cs3)cc21 (stereo not drawn),–,4.11 µM (active)
COc1ccc(S(=O)(=O)N2c3ccccc3OCC2CC(=O)O)cc1 (stereo not drawn),-27.6% (inactive),–
Cn1ccnc1Sc1nc2ccccc2nc1NS(=O)(=O)c1ccccc1,-9.48% (inactive),–
CCSC1=NSC2=NC(=O)/C(=C\c3coc4ccccc4c3=O)C(=N)N12,–,18.4 µM (active)
O=c1c2ccccc2nc(/C=C/c2ccc([N+](=O)[O-])o2)n1CCCO,–,3.26 µM (active)
CC(=O)c1cc2c(cc1NS(=O)(=O)c1ccc(C)cc1)OCCO2,-26.6% (inactive),–
Cc1ccc2[nH]c3c(c2c1)CCCC3NC(=O)CCl (stereo not drawn),-15.6% (inactive),–
CCOC(=O)/C(=C/C1=CC(=C/N(C)C)/C(=O)O1)C(C)=O,-9.79% (inactive),–
CCCn1nnc(NC(=S)NC(=O)c2ccccc2OC)n1,0.308% (inactive),–
CCOC(=O)c1ccc(Nc2nc3ccccc3nc2NS(=O)(=O)c2ccc(Cl)cc2)cc1,-8.48% (inactive),–
N#CCSc1ccccc1NC(=O)COC(=O)CCNC(=O)c1ccc([N+](=O)[O-])cc1,-12% (inactive),–
CCC(=Nc1ccccc1O)C1=C(O)CC(c2ccccc2)CC1=O (stereo not drawn),-8% (inactive),–
CSc1nc(Sc2ccccc2Cl)c2ccccc2n1,-25.9% (inactive),–
COC1=C(OC)C(=O)C(Sc2ccc3ccccc3c2)=CC1=O,-9.94% (inactive),–
CC1=C/C(=C\C=C(C#N)C#N)N(C)c2ccccc21,–,2.31 µM (active)
CCn1c(CNC(=O)c2cc(OC)c(OC)c(OC)c2)cc2cc(C)ccc21,2.52% (inactive),–
COc1ccc(NC(=O)c2cccc3ccccc23)cc1,-30% (inactive),–
CC(C)c1ccc(C(=O)NCCCNC(=O)c2cnccn2)cc1,1.42% (inactive),–

SMILES,max response,Potency
COc1ccc2c(C)cc(SCC#N)nc2c1,–,20.6 µM (active)
Cc1ccc2nc(NS(=O)(=O)c3ccc(Cl)cc3)c(Nc3ccc(C(=O)O)cc3)nc2c1,-8.36% (inactive),–
COc1ccccc1NC(=O)Cc1ccc(-c2ccccc2)cc1,3.04% (inactive),–
Nc1c(C(=O)O)sc2nc(-c3ccc(F)cc3)cc(-c3ccccc3)c12,-11.4% (inactive),–
Cn1c(=S)c2[nH]c(SCCN3CCCC3)nc2n(C)c1=O,0.53% (inactive),–
CCc1cc[n+](-c2nc3ccccc3nc2[N-]S(=O)(=O)c2ccc(Br)s2)cc1,–,23.1 µM (active)
CN1CCC(OC(=O)c2cc3cc(Cl)cc(Cl)c3oc2=O)CC1,3.05% (inactive),–
CN(C)c1ccc(/C=C/c2ccnc3ccccc23)cc1N,-19.7% (inactive),–
CCOc1ccc(NC(=O)Cn2c(=O)n(Cc3ccc(C(=O)NCc4ccc(C)cc4)cc3)c(=O)c3ccccc32)cc1,–,11.6 µM (active)
CCN(CC)C(=O)Cn1c(=O)n(-c2ccccc2)c(=O)c2c3c(sc21)CCC3,1.37% (inactive),–
Cc1ccccc1NC(=O)CSC1=C(C#N)C(c2ccsc2)CC(=O)N1 (stereo not drawn),-7.98% (inactive),–
COc1ccc2o/c(=N/NC(=O)c3cccs3)c(C(N)=O)cc2c1,–,3.96 µM (active)
O=C(Nc1nnc(-c2ccc3c(c2)CCCC3)o1)c1c(F)cccc1F,0.764% (inactive),–
CS(=O)(=O)N(CC(=O)N1CCN(Cc2ccccc2)CC1)c1ccccc1F,0.272% (inactive),–
Cc1cc2nc3s/c(=C/c4ccc(-c5ccccc5C(=O)O)o4)c(=O)n3c2cc1C,–,20.6 µM (active)
CCCNc1c(F)c(F)c2c(C)c3ccccc3nc2c1F,–,14 µM (active)
O=C(O)CCCN1C(=O)/C(=C\C(Cl)=C\c2ccccc2)SC1=S,–,4.44 µM (active)
CCCN1C=CC(=CC=C(C#N)C#N)C=C1,–,15.8 µM (active)
O=C(C[n+]1cccc2cc(Cl)ccc21)c1ccc(I)cc1,–,20.6 µM (active)
C=CCNC(=S)N/N=C(\C)c1ccc(OC)cc1,-3.87% (inactive),–
COc1ccc(N/C=C/c2nc(SC)nnc2C)cc1,-11.1% (inactive),–
